This is an account of results in PubChem BioAssay (NCI).

Molecules are shown by their SMILES. The panel holds about 83,000 compounds, 20% with a hit somewhere; the sample as a whole holds those more often.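 Interpretation: 100, growth as untreated; towards 0, rising growth inhibition; 0, no net growth; 0 to -100, cell death. Compounds scoring below 10 were considered active.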 Unmarked numbers belong to inactive results. The source made the active and inactive calls.

Some test systems named below: NCI-H23 lung; NCI-H226 lung; NCI-H322M lung; HOP-62 NSCLC; NCI-H460 lung; HOP-92 NSCLC; A549/ATCC NSCLC; 786-0 renal; COLO 205 colon.
What all share (assay): NCI-60 one-dose screen, 48 h (100 = growth as untreated, 0 = no growth, -100 = all killed)
What all share (details): 10 µM unless noted

Take `O=C(CCCCCCNC(=O)C(O)(O)C(F)(F)F)Nc1ncc(-c2ccc(Br)cc2)s1`: the growth in the test with NCI-H23 lung was -16% (active); in the test on NCI-H226 lung, 4.5% (active); with NCI-H322M lung, 12.2%; in the test on HOP-62 NSCLC, -6.49% (active); with NCI-H460 lung, 0.631% (active); in the test with HOP-92 NSCLC it was -23.3% (active). Besides, the results for the growth with A549/ATCC NSCLC, with 786-0 renal and with COLO 205 colon were -15.2% (active), 14.9% and -55.9% (active), respectively.
As to `Fc1cc(F)cc(NNC(=S)c2ccccc2)c1`, the growth was 23.1% in the test with NCI-H23 lung; 49.7% with NCI-H226 lung; 73.4% with NCI-H322M lung; 58.4% with HOP-62 NSCLC; 21.9% in the test with NCI-H460 lung; -16.7% (active) with HOP-92 NSCLC. Besides, the growth in the test on A549/ATCC NSCLC was 31%; with 786-0 renal it was 53.3%; in the test with COLO 205 colon, 108%.
Regarding `CN1CCN(c2ccc(Nc3nc(NCCCNS(=O)(=O)c4cccc(F)c4)c4sccc4n3)cc2)CC1`, the growth in the test on NCI-H23 lung is 84%; in the test with NCI-H226 lung it was 112%; with NCI-H322M lung it was 68%; in the test with HOP-62 NSCLC, 96.6%; with NCI-H460 lung, 19.9%; in the test on HOP-92 NSCLC, 58.7%. Moreover, the growth with A549/ATCC NSCLC was 44.8%; in the test on 786-0 renal, -24.1% (active); in the test on COLO 205 colon, 27.1%.
`Cc1ccc(C(=O)Nc2ccc(CNCCN3CCNCC3)c(C(F)(F)F)c2)cc1C#Cc1cnc2cccnn12`: the growth in the test on NCI-H23 lung was 4.87% (active); with NCI-H226 lung, 97.1%; in the test with NCI-H322M lung, 55.3%; in the test with HOP-62 NSCLC, -48.8% (active); in the test on NCI-H460 lung it was -44.9% (active); in the test on HOP-92 NSCLC it was -28.2% (active). For the same compound, the values for the growth in the test on A549/ATCC NSCLC, in the test on 786-0 renal and in the test on COLO 205 colon were 16%, -70.2% (active) and -53.2% (active), respectively.
`Cc1ccc(NC(=O)Nc2nc3ccc([N+](=O)[O-])cc3s2)cc1`: the growth in the test on NCI-H23 lung is -4.55% (active); with NCI-H226 lung, 6.4% (active); in the test on NCI-H322M lung, 4.58% (active); with HOP-62 NSCLC, -4.29% (active); with NCI-H460 lung it was 3.09% (active); with HOP-92 NSCLC, -33% (active). For the same compound, the growth is 4.97% (active) in the test on A549/ATCC NSCLC, 8.32% (active) in the test with 786-0 renal and 48.8% in the test with COLO 205 colon.
With `CN1CCN(c2ccc(Nc3nc(NCCCNS(=O)(=O)c4ccccc4)c4sccc4n3)cc2)CC1`, the growth in the test on NCI-H23 lung is 90.6%; in the test on NCI-H226 lung, 111%; in the test on NCI-H322M lung, 80.3%; in the test on HOP-62 NSCLC it was 105%; in the test with NCI-H460 lung it was 36.9%; with HOP-92 NSCLC, 59.2%. The growth with A549/ATCC NSCLC is 62%; in the test on 786-0 renal, 7.25% (active); with COLO 205 colon it was 49.2%.
`CN1CCC[C@]2(C)[C@H]3CC[C@@H]4[C@@H]5[C@H]6OC[C@@]5(CCC6(C)C)CC[C@@]4(C)[C@]3(C)CC[C@H]2C1(C)C`: the growth with NCI-H23 lung was 91%; with NCI-H226 lung, 93.2%; in the test with NCI-H322M lung, 87.8%; with HOP-62 NSCLC, 94.2%; in the test on NCI-H460 lung, 1.69% (active); in the test on HOP-92 NSCLC, 50.6%. For the same compound, the figures for the growth in the test on 786-0 renal and with COLO 205 colon were 84.4% and -8.01% (active), respectively.
Consider `N#C/C(=C\c1cccc2c1OCO2)C(=O)Nc1sc2c(c1C#N)CCCC2`, for which the growth in the test on NCI-H23 lung was 102%; with NCI-H226 lung, 95.8%; with NCI-H322M lung, 89.1%; in the test on HOP-62 NSCLC, 96.8%; in the test with NCI-H460 lung, 110%; in the test on HOP-92 NSCLC, 101%. Besides, the growth is 104% with A549/ATCC NSCLC, 99.6% in the test on 786-0 renal and 119% with COLO 205 colon.
Consider `COc1ccc2c(c1)c(-c1nc(N)nnc1-c1c[nH]c3ccccc13)cn2C`, for which the growth was 47.7% with NCI-H23 lung; 37.6% in the test on NCI-H226 lung; 57.3% in the test on NCI-H322M lung; 44.8% with HOP-62 NSCLC; 14.2% in the test with NCI-H460 lung; 54% in the test on HOP-92 NSCLC. Besides, the values for the growth in the test on 786-0 renal and with COLO 205 colon were 54.5% and 29.3%, respectively.
As to `N#Cc1c(-c2ccc(Br)cc2)cc(-c2c[nH]c3ccccc23)nc1N`, the growth is 51.3% in the test with NCI-H23 lung; 60% with NCI-H226 lung; 67.6% in the test with NCI-H322M lung; 42.5% in the test on HOP-62 NSCLC; 16.7% with NCI-H460 lung; 43.6% in the test on HOP-92 NSCLC. Also, the results for the growth in the test with A549/ATCC NSCLC, with 786-0 renal and with COLO 205 colon were 42.1%, 79.7% and 51.5%, respectively.
`CCCCSC1=C(Cl)CN(c2ccccc2)C1=O`: the growth was 102% in the test with NCI-H23 lung; 102% in the test with NCI-H226 lung; 101% with NCI-H322M lung; 111% in the test with HOP-62 NSCLC; 104% in the test with NCI-H460 lung; 95.7% with HOP-92 NSCLC. Moreover, the results for the growth with A549/ATCC NSCLC, in the test on 786-0 renal and in the test with COLO 205 colon were 104%, 108% and 125%, respectively.
`N#Cc1c(-c2cccs2)c(C#N)c(=O)n(Cc2nc3ccccc3[nH]2)c1N`: the growth in the test with NCI-H23 lung was 90.7%; with NCI-H226 lung, 87%; in the test with NCI-H322M lung, 98.5%; in the test with HOP-62 NSCLC it was 93.3%; with NCI-H460 lung, 101%; in the test on HOP-92 NSCLC, 95.2%. Moreover, the growth in the test with A549/ATCC NSCLC is 103%; with 786-0 renal, 103%; with COLO 205 colon it was 111%.
`COc1ccc2c(c1)c(-c1nnc(N)nc1-c1c[nH]c3ccc(F)cc13)cn2C`: the growth in the test with NCI-H23 lung is 44.6%; with NCI-H226 lung, 57.8%; in the test on NCI-H322M lung it was 87%; with HOP-62 NSCLC, 54.7%; in the test on NCI-H460 lung it was 15.1%; in the test on HOP-92 NSCLC, 68.7%. Further, the growth in the test on A549/ATCC NSCLC is 50.7%; in the test on 786-0 renal, 46%; with COLO 205 colon, 41.4%.
In the case of `C#C[C@]1(O)CC[C@H]2[C@@H]3CC=C4c5sc(Nc6cc(C)cc(C)c6)nc5CC[C@]4(C)[C@H]3CC[C@@]21C`, the growth in the test with NCI-H23 lung is 14.8%; in the test with NCI-H226 lung it was 38.6%; in the test with NCI-H322M lung, 40.9%; in the test with HOP-62 NSCLC it was 20.5%; with NCI-H460 lung, 12.2%; in the test with HOP-92 NSCLC, 31.4%. Also, the growth with A549/ATCC NSCLC was 21.1%; in the test with 786-0 renal, -31.2% (active); with COLO 205 colon, -13.3% (active).
For the compound `CCCCSC1=C(Cl)CN(c2ccc(Cl)cc2)C1=O`, the growth in the test with NCI-H23 lung was 102%; in the test on NCI-H226 lung it was 96.1%; with NCI-H322M lung it was 107%; in the test on HOP-62 NSCLC, 106%; in the test with NCI-H460 lung it was 93.4%; in the test on HOP-92 NSCLC, 96.6%. The growth with 786-0 renal is 99.2%; with COLO 205 colon it was 125%.
In the case of `COc1ccc(C2c3[nH]c4ccc(Cl)cc4c3CCN2c2oc(CO)nc2C#N)cc1` (stereo not given), the growth with NCI-H23 lung was 69.9%; with NCI-H226 lung, 60%; with NCI-H322M lung, 70.4%; in the test on HOP-62 NSCLC it was 53.5%; with NCI-H460 lung, 22.9%; in the test on HOP-92 NSCLC it was 53.3%. Besides, the growth in the test on A549/ATCC NSCLC is 38.1%; with 786-0 renal, 64.6%; in the test on COLO 205 colon it was 40.5%.
For the compound `O=C(CSc1nc2ccccc2c(=O)n1-c1ccc(Cl)c(Cl)c1)Nc1ccc(S(=O)(=O)Nc2ccc(Cl)nn2)cc1`, the growth is 91.6% in the test on NCI-H23 lung; 90.9% in the test with NCI-H226 lung; 91.7% with NCI-H322M lung; 87.8% with HOP-62 NSCLC; 99.4% in the test with NCI-H460 lung; 72.5% in the test on HOP-92 NSCLC. Moreover, the results for the growth in the test on A549/ATCC NSCLC, with 786-0 renal and in the test on COLO 205 colon were 91.9%, 98.9% and 94.9%, respectively.
Take `O=C(CCCCCCN1CC(=O)N2[C@@H](c3ccc(Cl)s3)c3[nH]c4ccccc4c3C[C@H]2C1=O)NO`: the growth in the test with NCI-H23 lung was 41.1%; in the test with NCI-H226 lung, 68.6%; with NCI-H322M lung, 46%; with HOP-62 NSCLC, 61.5%; in the test on NCI-H460 lung it was 39.4%; in the test on HOP-92 NSCLC, 34.6%. The growth in the test with A549/ATCC NSCLC is 73.4%; in the test with 786-0 renal, 81.1%.
As to `C#C[C@]1(O)CC[C@H]2[C@@H]3CC=C4c5sc(Nc6cc(Cl)ccc6OC)nc5CC[C@]4(C)[C@H]3CC[C@@]21C`, the growth in the test on NCI-H23 lung was 33.4%; in the test on NCI-H226 lung, 52.4%; in the test on NCI-H322M lung, 53.2%; in the test on HOP-62 NSCLC it was 32.5%; in the test with NCI-H460 lung it was 17%; in the test with HOP-92 NSCLC it was -0.0409% (active). Further, the growth is 28.7% in the test on A549/ATCC NSCLC, -32.3% (active) in the test on 786-0 renal and 21.8% in the test with COLO 205 colon.
In the case of `O=C(Nc1cccc(C(F)(F)F)c1)N1CCN(c2cc(-c3cn(-c4ccccc4)nc3-c3cccc(O)c3)ccn2)CC1`, the growth with NCI-H23 lung is 37.7%; in the test on NCI-H226 lung it was 30.3%; in the test with NCI-H322M lung it was 73.9%; in the test on HOP-62 NSCLC, 91.3%; in the test with NCI-H460 lung, 63.4%; in the test on HOP-92 NSCLC it was 35.7%. In addition, the figures for the growth with 786-0 renal and in the test with COLO 205 colon were 54.6% and 60%, respectively.
